HT1080-NT tox: qHTS for induction of synthetic lethality in tumor cells producing 2HG: qHTS for the HT-1080-NT fibrosarcoma cell line | HT-1080-NT fibrosarcoma viability, CellTiter-Glo ATP luminescence, 48 h | Potency, µM (top dose mostly 46.1 µM), actives largely listed as cytotoxic | hit rate 1.6% among 360,000;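 note: NT is the 2HG producing partner of a matched IDH1 knockdown line; nearly all actives have a fitted effect of over 55% in size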
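HT-1080-NT fibrosarcoma cells (2HG-overproducing), 750 cells/well in RPMI with 5% FBS, dosed after 2 h and incubated 48 h at 37C. CellTiter-Glo luminescence normalized to DMSO and no-cell wells; concentration-response curves fitted and classed.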
MCF10A rereplic: A quantitative high throughput screen for small molecules that induce DNA re-replication in MCF 10a normal breast cells | AID 624296, 2012 | hit rate 2.9% among 350,000 | MCF 10A DNA re-replication, Hoechst nuclear intensity, 48 h | Potency, µM (series often up to 46.1 µM), hits mostly activators; note: nearly all actives have a fitted effect of over 50% in size
HT1080 IDH1KD tx: qHTS for induction of synthetic lethality in tumor cells producing 2HG: qHTS for the HT-1080-IDH1KD cell line; HT-1080 IDH1 knockdown viability, ATP luminescence, 48 h; Potency, µM (doses to about 46.1 µM), most hits filed as cytotoxic; hit rate 2% among 360,000; AID 686971, 2013
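Viability of IDH1-knockdown HT-1080 fibrosarcoma cells was assessed by CellTiter-Glo after 48 h at 37 °C with titrated compound; concentration-effect curves were classified by fit quality and response size.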
KB-3-1 tox: qHTS assay for MDR1-selective chemotherapeutics: Primary screen using the parental adenocarcinoma cell KB-3-1; KB-3-1 viability, CellTiter-Glo ATP luminescence, 72 h; Potency, µM (top dose mostly 46.1 µM), hits mostly cytotoxic; hit rate 1.4% among 400,000; AID 1347075, 2019; note: nearly all actives have a fitted effect of over 60% in size
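Cytotoxicity in the drug-sensitive parental line KB-3-1 was scored as loss of CellTiter-Glo luminescence following 72 h incubation with compound. Values come from curve fitting of normalized concentration-response data.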
KB-V1 MDR tox: qHTS assay for MDR1-selective chemotherapeutics: Primary screen using the drug-selected MDR subline cells KB-V1; KB-V1 MDR cells viability, CellTiter-Glo, 72 h; Potency, µM (highest dose often 46.1 µM), usual class: cytotoxic; hit rate 3.4% among 400,000; AID 1347076, 2019; note: nearly all actives have a fitted effect of over 60% in size
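KB-V1 cells (P-gp-expressing MDR subline of KB-3-1) in phenol-red-free DMEM with 10% FBS were exposed to library compounds over a concentration series for 72 h at 37 degrees C. Viability read by CellTiter-Glo luminescence; concentration-effect curves fitted after normalization.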
SW480 rereplic: A quantitative high throughput screen for small molecules that induce DNA re-replication in SW480 colon adenocarcinoma cells | SW480 DNA re-replication, Hoechst DNA content imaging, 48 h | Potency, µM (doses to about 46.1 µM), usual class: activators | hit rate 1.8% among 340,000 | AID 624297, 2012; note: nearly all actives have a fitted effect of over 55% in size
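250 cells/well; 23 nL cpd via pin tool; 48 hr, 37 C, 5% CO2; Hoechst 40 min; imager read of total nuclear intensity, ex 405/em 500-530 nm.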
Of the large screens only hits and unclear results are named; the others gave an inactive call. Sampled rows, rich in hits. Any-hit rate of the full collection: about 7.9%. Calls come from the whole dose curve; as a rule, active = well fitted curve in the direction sought with a large enough effect; inconclusive = small, poorly fitted or top-dose-only effect, or another doubt; inactive = no such curve, though single readings can be large; an effect the other way counts as inactive or inconclusive.

COCCn1c(-c2ccc(C)cc2)nc2oc3cc(OC)ccc3c(=O)c2c1=O	SW480 rereplic inconclusive
COc1ccc(-c2cnc3c(c2)CCC3(C#N)C#N)cc1	MCF10A rereplic 4.1µM, SW480 rereplic 3.3µM
NNC(=O)CSc1nc(-c2ccccc2)cn1-c1ccccc1	none
C/C(=N/NC(=O)CSc1nc2ccccc2s1)c1ccncc1	none
CC(C)c1nnc(NC(=O)C2CCN(c3cnccn3)CC2)s1	KB-V1 MDR tox 23.1µM
CCOC(=O)CNC(=S)NN(C)C	none
CCCn1nc(C(=O)N2CCc3ccccc32)c2ccccc2c1=O	none
COc1ccc(C2CC(c3cccs3)=NN2C(=O)CCC(=O)O)cc1 (stereo not given)	none
Cc1ccc(Cn2nnc(C(=O)Nc3cccc(C)c3C)c2N)cc1	KB-V1 MDR tox 15µM
CCOc1ncccc1C(=O)OCC(=O)NC1CCCCCC1	none
CC(C)NS(=O)(=O)c1ccc(OCC(=O)N2CCN(c3cccc(Cl)c3)CC2)cc1	none (no result: HT1080-NT tox, MCF10A rereplic, HT1080 IDH1KD tx, SW480 rereplic)
COc1cccc2cc(C(=O)C3=C(O)C(=O)N(CCN(C)C)C3c3ccc(F)cc3)oc12 (stereo not given)	MCF10A rereplic 5.8µM, SW480 rereplic 8.2µM
Cc1ccccc1OCC(=O)NNC(=O)Nc1ccc(Cl)cc1	HT1080-NT tox 6.5µM, MCF10A rereplic 3.7µM, HT1080 IDH1KD tx 4.6µM, KB-3-1 tox 4.1µM, KB-V1 MDR tox 5.2µM, SW480 rereplic inconclusive
COc1ccccc1Nc1cc(C(=O)NCCCN2CCOCC2)c2ccccc2n1	none
Cc1cc(NC(=O)/C(C#N)=C/c2ccc(-c3ccc(SC(F)F)cc3)o2)n(-c2ccccc2)n1	MCF10A rereplic 5.8µM, SW480 rereplic inconclusive
Oc1ccc(N2CCN(c3ncnc4sc(-c5ccccc5)cc34)CC2)cc1	HT1080-NT tox 13µM, MCF10A rereplic inconclusive, HT1080 IDH1KD tx inconclusive, KB-V1 MDR tox inconclusive
c1coc(-c2cc3nc(NC4CCCCC4)ccn3n2)c1	none (no result: MCF10A rereplic, SW480 rereplic)
CC(C)N=c1scc(-c2cccs2)n1/N=C/c1ccc(O)c(O)c1O	HT1080-NT tox inconclusive, MCF10A rereplic inconclusive, HT1080 IDH1KD tx 16.4µM, KB-3-1 tox inconclusive, SW480 rereplic inconclusive
Cc1ccc(N(CC(O)COCc2ccco2)S(=O)(=O)c2ccc(C)cc2)cc1 (stereo not given)	MCF10A rereplic inconclusive, HT1080 IDH1KD tx inconclusive, KB-V1 MDR tox 21µM, SW480 rereplic inconclusive
NNC(=O)Cn1c(-c2ccccc2)cc2ccccc21	none
COc1ccc(CCNc2oc(COc3ccccc3)nc2C#N)cc1	KB-V1 MDR tox 16.4µM
COC(=O)[C@]12CCCCC=C1N(Cc1cccc3ccccc13)C(=O)[C@H](CC(=O)NCc1cccc(C(F)(F)F)c1)C2	HT1080-NT tox inconclusive, HT1080 IDH1KD tx inconclusive, KB-3-1 tox inconclusive, KB-V1 MDR tox 9.2µM (no result: MCF10A rereplic, SW480 rereplic)
CC(C)c1ccccc1NC(=O)c1ccc(CN(c2ccccc2)S(=O)(=O)c2ccccc2)cc1	none (no result: HT1080-NT tox, HT1080 IDH1KD tx, KB-3-1 tox, KB-V1 MDR tox)
CCCc1cc(=O)oc2c3c(cc(OCC(=O)N[C@@H](C)C(=O)O)c12)OC(C)(C)CC3	none
O=C(Nc1ncccc1O)c1ccc2c(c1)OCCO2	KB-3-1 tox 4.11µM, KB-V1 MDR tox inconclusive
Nc1cccc2nc3ccccc3cc12	HT1080-NT tox 18.4µM, HT1080 IDH1KD tx 13µM, KB-3-1 tox inconclusive
CCn1c2ccccc2c2cc(NC(=O)c3cccc([N+](=O)[O-])c3C)ccc21	HT1080-NT tox 23µM, MCF10A rereplic 18µM, HT1080 IDH1KD tx 13µM, KB-3-1 tox inconclusive, KB-V1 MDR tox inconclusive, SW480 rereplic 10µM
CS(=O)(=O)NNC(=O)c1cc2cc3ccccc3nc2s1	none
CCO[C@@H]1OC(C(=O)NCc2nc3ccccc3[nH]2)=C[C@H](C(C)(C)C)[C@H]1CCCO	HT1080-NT tox 3.3µM, MCF10A rereplic 4.1µM, HT1080 IDH1KD tx 3.3µM, KB-3-1 tox 1.3µM, SW480 rereplic inconclusive
CN(C)S(=O)(=O)c1ccc2c(c1)C(=O)c1cc(S(=O)(=O)N(C)C)ccc1CC2	none (no result: HT1080-NT tox, HT1080 IDH1KD tx)
COc1ccc(NC(=O)COc2cccc3c2OC(C)(C)C3)c(OC)c1	MCF10A rereplic inconclusive
NC(Cc1ccc(Cl)cc1)c1csc(Nc2ccc(C(=O)NCCCO)cn2)n1 (stereo not given)	HT1080-NT tox 15µM, HT1080 IDH1KD tx inconclusive (no result: MCF10A rereplic, SW480 rereplic)
COC(=O)c1ccc(COc2ccccc2/C=N/NS(=O)(=O)c2ccc(C)cc2)cc1	HT1080 IDH1KD tx inconclusive, KB-V1 MDR tox 18µM, SW480 rereplic inconclusive
CC1=C(C(=O)OCC2CCCO2)C(c2ccccc2)C2=C(CC(C)(C)CC2=O)N1 (stereo not given)	KB-V1 MDR tox inconclusive
COCCCNC(=O)/C(C#N)=C/c1c(N2CCN(c3ccccc3)CC2)nc2ccccn2c1=O	MCF10A rereplic 21µM, KB-V1 MDR tox inconclusive, SW480 rereplic 9.2µM
CCc1ccccc1NC(=O)Cn1cccc1C1=NC(c2ccccc2)CO1 (stereo not given)	HT1080-NT tox inconclusive, HT1080 IDH1KD tx 16.4µM, KB-V1 MDR tox inconclusive, SW480 rereplic inconclusive
CCO[C@H]1OC(C(=O)NCc2nc3ccccc3[nH]2)=C[C@@H](c2ccc(Br)cc2)[C@@H]1CCCO	HT1080-NT tox inconclusive
CCN(CC)CCNc1ncnc2c1sc1nc(N3CCCC3)c3c(c12)CC(C)(C)OC3	HT1080-NT tox 16µM, MCF10A rereplic 21µM, HT1080 IDH1KD tx 18µM
O=C(N/C(=C/c1cccc(Br)c1)C(=O)N1CCOCC1)c1ccco1	none (no result: MCF10A rereplic, SW480 rereplic)
C/C(=N\Nc1ccc(C(=O)O)cc1)c1ccc2c(c1)Nc1ccccc1S2	MCF10A rereplic 16µM, HT1080 IDH1KD tx inconclusive, SW480 rereplic 8.2µM
O=c1c2cc(N3CCOCC3)ccc2[nH]c(=S)n1Cc1ccccc1Cl	MCF10A rereplic 23µM, SW480 rereplic inconclusive
N/C(=N\OC(=O)c1cc(-c2ccccc2)nc2ccccc12)c1cccnc1	none
CCOCCCNC(=O)c1c(N)n(-c2ccc(S(N)(=O)=O)cc2)c2nc3ccccc3nc12	MCF10A rereplic inconclusive, SW480 rereplic inconclusive
Cc1cc(C)n2nc(CNS(=O)(=O)c3ccc(Cl)cc3)nc2n1	KB-V1 MDR tox inconclusive (no result: HT1080-NT tox, MCF10A rereplic, HT1080 IDH1KD tx, SW480 rereplic)

Screening data as filed in PubChem.
